Activity calls are given as the source filed them. Unless noted, the rule behind the calls is not given here.
Key:
[1] = sensitizers of A549 cells to miR-34 induction, primary screen, imaging, A549 dox-inducible miR-34, nuclei and caspase counts (AID 1347080;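 active = compounds whose cell count with miR-34 switched on is under 0.7 times the count with it off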); settings: A549 miR-34 inducible, Hoechst nuclei count, 48 h
[2] = modifiers of HSF1 nuclear foci, imaging, Selleck Cancer Library (AID 1347162; in the data active = plate-normalised HSF1 focus index below about 0.46); settings: human cells, at 10 µM; SSMD: measured here: HSF1 foci SSMD mean; cell count: measured here: cell number; plate-normalised HSF1 focus index: stronger effect = lower value
[3] = phospholipid biosynthesis inhibitors in animal cells, primary screen, cell-based, LOPAC library, screen 4 (AID 1347384); settings: phospholipid biosynthesis inhibition screen, at 10 µM
[4] = viability rescue of complex I mutant cybrids, primary screen, cell-based, galactose medium, ATP luminescence (AID 1645843;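 active = z-score of at least 1.8 in each of two replicates, scored against plate mean and spread of sample wells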;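 note: positive z means more ATP and so rescue of galactose-driven cybrid death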); settings: complex I mutant cybrid cells, 72 h, stronger effect = higher value
[5] = circadian clock period modulators, cell-based, LOPAC library, luminescence reporter (AID 2774); settings: circadian reporter cells, at 7 µM, actives lie on both sides;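 note: values are relative to mean of DMSO wells on each plate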
[6] = test system: Hepatitis C virus NS3 helicase; test: HCV NS3 helicase inhibitors, primary screen, biochemical, fluorescence polarization, LOPAC1280 library (AID 687035; in the data active = inhibition above about 37%); settings: Purified HCV NS3 helicase, Cy5-dT15 ssDNA binding fluorescence polarization; stronger effect = higher value; concentration not given here
[7] = Cy5 fluorescence quenching or enhancement artefacts, artefact control for HCV NS3 helicase inhibitor project, biochemical, LOPAC1280 (AID 687037); settings: Cy5-DNA-NS3h complex fluorescence interference counterscreen
[8] = biological target: Mitogen-activated protein kinase 7 (Homo sapiens) (UniProt Q13164); test: ERK5 transactivation activators in reporter cells, primary screen, cell-based, HTS (AID 1508626;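 active = luciferase signal above three times the same-plate solvent-only control wells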;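 note: luciferase driven by Gal4-ERK5 fusion binding five Gal4 sites before minimal TATA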); settings: HeLa Gal4-ERK5 transactivation, 18 h, at 5 µM, stronger effect = higher value
[9] = liver-stage malaria parasite growth inhibition, primary screen, cell-based, HepG2, luciferase luminescence, HepG2 viability (AID 624349; in the data active = parasite load remaining mostly below about 12%, no sharp cut-off; inactive = mostly above about 10%;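 note: 100% = mean of DMSO negative control wells on the same plate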); settings: P. berghei liver stage in HepG2, luciferase luminescence, concentration not given here; parasite load remaining: stronger effect = lower value; viability: measured here: HepG2 viability without parasites
[10] = survival rescue of mitochondrial mutant cells in low glucose, primary screen, MELAS cybrids, Rieske KO mouse fibroblasts, CellTiter-Glo (AID 1508586;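 active = mean z-score across replicates of 1.96 or higher in either the MELAS or the Rieske mutant cell line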;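 note: z relative to plate mean and SD of compound and empty wells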)
[11] = hESC survival regulators, cell-based (AID 493140); settings: human embryonic stem cell survival screen; stronger effect = higher value;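 note: cells exposed to compounds for four days before counting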
[12] = inhibitors of Cryptococcus chitosan production, flow cytometry, Cibacron Brilliant Red staining (AID 1347148); settings: Cryptococcus neoformans chitosan, stronger effect = lower value; at 10 µM unless noted;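 note: compound exposure lasted three days at 37 degrees C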
[13] = biological target: NAD(+) hydrolase SARM1 (Homo sapiens) (UniProt Q6SZW1); test: SARM1 TIR NADase inhibitors, cell lysate, NAD-Glo luminescence (AID 1508614;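 active = compound whose remaining NAD level is above about 45 nM, limit read from the data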;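 note: higher remaining NAD means stronger inhibition of SARM1 NADase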); settings: SAM-TIR HEK293T lysate NADase, at 1 µM, stronger effect = higher value
[14] = stronger effect = lower value, cell number ratio, induced over uninduced
[15] = measured here: relative caspase fold change +Dox/-Dox
[16] = measured here: total cells with miR-34 induction, stronger effect = lower value
[17] = measured here: total cells without miR-34 induction
[18] = MELAS cybrid survival, CellTiter-Glo 48 h, stronger effect = higher value
[19] = Rieske KO mouse fibroblast survival, CellTiter-Glo 72 h

Sequence of NAD(+) hydrolase SARM1 (Homo sapiens) (Q6SZW1 whole entry, looked up): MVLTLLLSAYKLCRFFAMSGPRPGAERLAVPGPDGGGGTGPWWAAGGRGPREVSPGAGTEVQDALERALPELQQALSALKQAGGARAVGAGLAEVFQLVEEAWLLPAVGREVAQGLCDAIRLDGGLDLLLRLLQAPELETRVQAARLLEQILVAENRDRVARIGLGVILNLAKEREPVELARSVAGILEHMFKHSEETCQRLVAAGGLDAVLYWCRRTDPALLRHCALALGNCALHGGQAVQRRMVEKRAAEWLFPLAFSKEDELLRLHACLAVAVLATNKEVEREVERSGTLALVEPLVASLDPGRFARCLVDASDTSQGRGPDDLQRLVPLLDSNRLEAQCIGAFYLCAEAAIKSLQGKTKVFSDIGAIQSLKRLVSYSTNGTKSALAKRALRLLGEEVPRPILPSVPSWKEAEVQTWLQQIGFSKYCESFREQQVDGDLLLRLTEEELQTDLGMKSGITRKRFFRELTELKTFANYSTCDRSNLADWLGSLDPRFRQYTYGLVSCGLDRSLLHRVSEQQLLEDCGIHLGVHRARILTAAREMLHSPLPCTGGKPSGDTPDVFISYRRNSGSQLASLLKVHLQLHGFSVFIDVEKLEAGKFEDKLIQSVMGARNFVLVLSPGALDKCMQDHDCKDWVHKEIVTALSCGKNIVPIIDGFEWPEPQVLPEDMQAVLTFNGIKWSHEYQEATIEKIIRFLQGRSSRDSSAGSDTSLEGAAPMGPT
Sequence of Mitogen-activated protein kinase 7 (Homo sapiens) (Q13164 whole entry, looked up, the tested form may be a part): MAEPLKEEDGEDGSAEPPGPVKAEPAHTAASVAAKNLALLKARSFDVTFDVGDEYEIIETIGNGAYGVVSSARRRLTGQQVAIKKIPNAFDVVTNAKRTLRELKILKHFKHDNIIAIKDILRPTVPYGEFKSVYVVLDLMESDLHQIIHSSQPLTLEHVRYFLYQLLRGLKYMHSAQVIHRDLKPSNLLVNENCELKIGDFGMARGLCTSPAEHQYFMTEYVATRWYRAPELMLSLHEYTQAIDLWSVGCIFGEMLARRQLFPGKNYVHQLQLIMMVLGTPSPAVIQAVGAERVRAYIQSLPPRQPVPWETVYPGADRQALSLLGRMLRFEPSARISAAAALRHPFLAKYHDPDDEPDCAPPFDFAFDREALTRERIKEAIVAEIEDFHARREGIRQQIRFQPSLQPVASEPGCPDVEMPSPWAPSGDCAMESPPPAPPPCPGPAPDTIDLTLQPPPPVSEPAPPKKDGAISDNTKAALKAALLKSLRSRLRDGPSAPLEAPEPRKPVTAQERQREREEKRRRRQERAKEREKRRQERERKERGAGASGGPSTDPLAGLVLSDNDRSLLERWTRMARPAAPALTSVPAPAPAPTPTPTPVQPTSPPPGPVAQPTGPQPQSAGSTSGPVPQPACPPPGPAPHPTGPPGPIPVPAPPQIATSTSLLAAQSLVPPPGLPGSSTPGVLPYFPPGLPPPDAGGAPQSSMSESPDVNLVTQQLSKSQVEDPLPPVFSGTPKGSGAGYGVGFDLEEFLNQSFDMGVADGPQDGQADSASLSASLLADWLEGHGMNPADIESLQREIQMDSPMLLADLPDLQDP

## CCCC(=O)O
[1]; [14]
  fold change: 0.924 (inactive)
[1]; [15]
  fold change: 0.39
[1]; [16]
  cell count: 4770
[1]; [17]
  cell count: 5160
[2]
  SSMD: 1.8
  cell count: 7190
  plate-normalised HSF1 focus index: 1.11 (inactive)

## O=C(Nc1ccc2[nH]ncc2c1)C1CCC1
[1]; [14]
  fold change: 1.01 (inactive)
[1]; [15]
  fold change: 1.17
[1]; [16]
  cell count: 9900
[1]; [17]
  cell count: 9790
[3]
  outcome: inactive
[4]
  z-score: 0.43 (inactive)

## COCCOc1cc2ncnc(Cl)c2cc1OCCOC
[1]; [14]
  fold change: 1.03 (inactive)
[1]; [15]
  fold change: 1.13
[1]; [16]
  cell count: 9200
[1]; [17]
  cell count: 8960
[3]
  outcome: inactive
[4]
  z-score: -0.675 (inactive)

## CCCCS(=N)(=O)CC[C@H](N)C(=O)O (some centres not stated)
[5]
  period change: -0.045 h (inactive)
[6]
  inhibition: -2% (inactive)
[7]
  fluorescence ratio (interference): 1 (inactive)
[1]; [14]
  fold change: 0.972 (inactive)
[1]; [15]
  fold change: 2.07
[1]; [16]
  cell count: 9810
[1]; [17]
  cell count: 10100
[3]
  outcome: inactive
[8]
  luciferase signal: 48 AU (inactive)
[4]
  z-score: -0.84 (inactive)

## CC[C@H]1OC(=O)[C@H](C)[C@@H](O[C@H]2C[C@@](C)(OC)[C@@H](O)[C@H](C)O2)[C@H](C)[C@@H](O[C@@H]2O[C@H](C)C[C@H](NC)[C@H]2O)[C@](C)(O)C[C@@H](C)CN(C)[C@H](C)[C@@H](O)[C@]1(C)O
[1]; [14]
  fold change: 1.02 (inactive)
[1]; [15]
  fold change: 1.41
[1]; [16]
  cell count: 10700
[1]; [17]
  cell count: 10400
[3]
  outcome: inactive
[4]
  z-score: 0.37 (inactive)

## N[C@@H]1CCCC[C@H]1N.O=C(O)C(=O)O.[Pt]
[9]
  parasite load remaining: 182% (inactive)
  viability: 134%
[1]; [14]
  fold change: 0.972 (inactive)
[1]; [15]
  fold change: 1.18
[1]; [16]
  cell count: 4570
[1]; [17]
  cell count: 4710
[2]
  SSMD: 1.36
  cell count: 7520
  plate-normalised HSF1 focus index: 1.09 (inactive)
[10]; [18]
  z-score: 0.335 (inactive)
[10]; [19]
  z-score: -0.474
[4]
  z-score: 1.01 (inactive)

## CCCCCC1OC1C/C=C\C/C=C\C/C=C\CCCC(=O)O (configuration not stated)
[11]
  survival: 88.4 (inactive)
[1]; [14]
  fold change: 0.949 (inactive)
[1]; [15]
  fold change: 1.73
[1]; [16]
  cell count: 6230
[1]; [17]
  cell count: 6560
[12]
  fold fluorescence: 5.49 [at 1 µM] (inactive)

## Nc1ccn(C2O[C@H](CO)[C@@H](O)C2(F)F)c(=O)n1 (some centres not stated)
[1]; [14]
  fold change: 1.18 (inactive)
[1]; [15]
  fold change: 1.01
[1]; [16]
  cell count: 1960
[1]; [17]
  cell count: 1660
[3]
  outcome: inactive
[4]
  z-score: -1.32 (inactive)

## CCCCCCCCCCCCCCCCCCN(CCCCCCCCCCCCCCCCCC)CCCN(CCO)CCO
[1]; [14]
  fold change: 0.981 (inactive)
[1]; [15]
  fold change: 1.42
[1]; [16]
  cell count: 10100
[1]; [17]
  cell count: 10300
[3]
  outcome: inactive
[4]
  z-score: 0.39 (inactive)

## CO[C@H]1O[C@@H]2O[C@]3(C)CC[C@@H]4[C@@H](C)CC[C@H]([C@H]1C)[C@]24OO3
[1]; [14]
  fold change: 0.984 (inactive)
[1]; [15]
  fold change: 1.93
[1]; [16]
  cell count: 9680
[1]; [17]
  cell count: 9830
[3]
  outcome: inactive
[4]
  z-score: -0.71 (inactive)

## O=C(O)c1cc(N(Cc2ccccc2O)Cc2cc(O)ccc2O)ccc1O
[11]
  survival: 94.2 (inactive)
[1]; [14]
  fold change: 0.907 (inactive)
[1]; [15]
  fold change: 1.1
[1]; [16]
  cell count: 5160
[1]; [17]
  cell count: 5680
[12]
  fold fluorescence: 4.34 [at 131.1 µM] (inactive)

## N=C(N)SCCc1ccc(CCSC(=N)N)cc1
[5]
  period change: -0.135 h (inactive)
[6]
  inhibition: -5% (inactive)
[7]
  fluorescence ratio (interference): 0.9 (inactive)
[1]; [14]
  fold change: 1.11 (inactive)
[1]; [15]
  fold change: 0.636
[1]; [16]
  cell count: 5830
[1]; [17]
  cell count: 5230
[2]
  SSMD: 1.43
  cell count: 7320
  plate-normalised HSF1 focus index: 1.08 (inactive)

## C=CC(=O)N1CCCC(n2nc(-c3ccc(Oc4ccccc4)cc3)c3c(N)ncnc32)C1 (configuration not stated)
[1]; [14]
  fold change: 0.863 (inactive)
[1]; [15]
  fold change: 0.762
[1]; [16]
  cell count: 7670
[1]; [17]
  cell count: 8890
[2]
  SSMD: 2.74
  cell count: 7290
  plate-normalised HSF1 focus index: 1.17 (inactive)
[10]; [18]
  z-score: -0.153 (inactive)
[10]; [19]
  z-score: -0.517

## Cc1nc2n(c(=O)c1CCN1CCC(c3noc4cc(F)ccc34)CC1)CCCC2O (configuration not stated)
[6]
  inhibition: -4% (inactive)
[7]
  fluorescence ratio (interference): 1 (inactive)
[1]; [14]
  fold change: 1.04 (inactive)
[1]; [15]
  fold change: 0.907
[1]; [16]
  cell count: 9980
[1]; [17]
  cell count: 9570
[3]
  outcome: inactive
[13]
  remaining NAD: 10 nM (inactive)
[4]
  z-score: -0.155 (inactive)

## S=c1[nH]c(-c2ccccc2)cn1-c1ccccc1
[1]; [14]
  fold change: 0.982 (inactive)
[1]; [15]
  fold change: 1.24
[1]; [16]
  cell count: 9110
[1]; [17]
  cell count: 9280
[3]
  outcome: inactive
[4]
  z-score: -0.15 (inactive)

## CC[C@H]1OC(=O)[C@H](C)C(O[C@H]2C[C@@](C)(OC)[C@@H](O)[C@H](C)O2)[C@H](C)[C@@H](OC2O[C@H](C)C[C@H](N(C)C)[C@H]2O)[C@](C)(O)C[C@@H](C)CN(C)[C@H](C)[C@@H](O)[C@]1(C)O (some centres not stated)
[1]; [14]
  fold change: 1.06 (inactive)
[1]; [15]
  fold change: 1.99
[1]; [16]
  cell count: 10100
[1]; [17]
  cell count: 9500
[3]
  outcome: inactive
[4]
  z-score: -0.895 (inactive)

## CCCCC/C=C\C/C=C\C/C=C\C=C\[C@@H](O)CCCC(=O)O
[11]
  survival: 128 (inactive)
[1]; [14]
  fold change: 0.957 (inactive)
[1]; [15]
  fold change: 1.24
[1]; [16]
  cell count: 5700
[1]; [17]
  cell count: 5960
[12]
  fold fluorescence: 4.16 [at 1 µM] (inactive)

## CCCCN(CC)c1nc(C)nc2c1c(C)cn2-c1c(C)cc(C)cc1C
[1]; [14]
  fold change: 1.08 (inactive)
[1]; [15]
  fold change: 0.964
[1]; [16]
  cell count: 6200
[1]; [17]
  cell count: 5770
[3]
  outcome: inactive
[4]
  z-score: -1.29 (inactive)

## CCCCC/C=C\C/C=C\C/C=C\C/C=C\CCCC(=O)O[C@@H](CO)COCCCCCCCCCCCCCCCC
[11]
  survival: 92.7 (inactive)
[1]; [14]
  fold change: 0.961 (inactive)
[1]; [15]
  fold change: 1.06
[1]; [16]
  cell count: 5620
[1]; [17]
  cell count: 5840
[12]
  fold fluorescence: 5.56 (inactive)

## CCCCCCCCCC(=O)N[C@H](CN1CCOCC1)[C@H](O)c1ccccc1
[11]
  survival: 80.8 (inactive)
[1]; [14]
  fold change: 0.988 (inactive)
[1]; [15]
  fold change: 1.18
[1]; [16]
  cell count: 5550
[1]; [17]
  cell count: 5620
[12]
  fold fluorescence: 3.25 (active)

## COC(=O)C1=C(C)NC(C)=C(C(=O)OC)C1c1cccc(NC(=O)NCCCN2CCC(c3cccc(OC)c3)CC2)c1
[1]; [14]
  fold change: 1.58 (inactive)
[1]; [15]
  fold change: 0.349
[1]; [16]
  cell count: 2200
[1]; [17]
  cell count: 1390
[3]
  outcome: inactive
[4]
  z-score: -1.35 (inactive)
